# Assay results from PubChem BioAssay (EPA / NIEHS).
# Results filed as inconclusive are left out. More than one record can exist for a structure, and the calls need not agree. Calls of active or inactive are those of the source. Rule for the calls: active = hit-call score of the fitted dose curve at least 0.9, where 1 is the maximum; inconclusive = response in the unintended direction; inactive = score below 0.9.
# Experiments:
# [1] = ATG_M_19_XSP1: Attagene TRANS-FACTORIAL Multi-Species (XSP1) HepG2 Assay for M19 Transcription Factor (Internal Marker) (AID 2283798)
# Procedure, shortened: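 HepG2 cells transiently transfected with multiplexed GAL4-UAS reporter units, dosed 24 h with 3 nM 6-alpha-fluorotestosterone present for partial AR stimulation. Reporter mRNA measured by RT-PCR with capillary electrophoresis; gain-of-signal fitted relative to DMSO.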
# [2] = biological target: Peroxisome proliferator-activated receptor gamma (Homo sapiens) (UniProt P37231); experiment: ATG_hPPARg_XSP1: Attagene TRANS-FACTORIAL Multi-Species (XSP1) HepG2 Assay for human Peroxisome Proliferator-activated Receptor gamma (PPARg) (AID 2283800)
# Procedure, shortened: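 HepG2 cells transiently transfected with GAL4-UAS reporter units carrying chimeric NR-Gal4 proteins; 3 nM 6-alpha-fluorotestosterone present. After 24 h dosing, reporter mRNA quantified by RT-PCR and capillary electrophoresis; gain of signal relative to DMSO.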
# [3] = biological target: mouse Peroxisome Proliferator-activated Receptor gamma (PPARg), Pparg (gene 19016) (UniProt P37238); experiment: ATG_mPPARg_XSP1: Attagene TRANS-FACTORIAL Multi-Species (XSP1) HepG2 Assay for mouse Peroxisome Proliferator-activated Receptor gamma (PPARg) (AID 2283802)
# Procedure, shortened: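 HepG2 cells transiently transfected with GAL4-UAS reporter units driven by mouse PPARg–GAL4 chimera; 3 nM 6-alpha-fluorotestosterone present. After 24 h dosing, reporter mRNA quantified by RT-PCR, fluorescent labelling and capillary electrophoresis; gain of signal versus DMSO.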
# [4] = biological target: Nuclear receptor subfamily 1 group I member 2 (Mus musculus) (UniProt O54915); experiment: ATG_mPXR_XSP1: Attagene TRANS-FACTORIAL Multi-Species (XSP1) HepG2 Assay for mouse Pregnane X Receptor (PXR) (AID 2283803)
# Procedure, shortened: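 Transiently transfected HepG2 cells expressing a receptor-Gal4 chimera drive a GAL4-UAS reporter; 3 nM 6-alpha-fluorotestosterone included. Reporter mRNA read 24 h post-dose by RT-PCR and capillary electrophoresis; gain of signal relative to DMSO.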
# [5] = biological target: human Thyroid hormone Receptor alpha (TRa), THRA (gene 7067) (UniProt P10827); experiment: ATG_hTRa_XSP1: Attagene TRANS-FACTORIAL Multi-Species (XSP1) HepG2 Assay for human Thyroid hormone Receptor alpha (TRa) (AID 2283805)
# Procedure, shortened: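 HepG2 cells transiently transfected with GAL4-UAS reporter units expressing chimeric NR-Gal4 proteins, dosed 24 hours with 3 nM 6-alpha-fluorotestosterone present. Reporter mRNA measured by RT-PCR and capillary electrophoresis; gain of signal fitted versus DMSO.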
# [6] = tested on: turtle Thyroid Hormone Receptor, alpha (TRa), gene 101949057; experiment: ATG_trTRa_XSP1: Attagene TRANS-FACTORIAL Multi-Species (XSP1) HepG2 Assay for turtle Thyroid Hormone Receptor, alpha (TRa) (AID 2283806)
# Procedure, shortened: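 HepG2 cells transiently transfected with GAL4-UAS reporter units and chimeric receptor-Gal4 constructs, with 3 nM 6-alpha-fluorotestosterone present. Reporter mRNA was quantified 24 h after dosing by RT-PCR, 6-FAM labelling and capillary electrophoresis; gain of signal versus DMSO.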
# [7] = biological target: zebrafish Thyroid Hormone Receptor alpha (TRa), thraa (gene 30670) (UniProt Q98867); experiment: ATG_zfTRa_XSP1: Attagene TRANS-FACTORIAL Multi-Species (XSP1) HepG2 Assay for zebrafish Thyroid Hormone Receptor alpha (TRa) (AID 2283807)
# Procedure, shortened: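 HepG2 cells transiently transfected with GAL4-UAS reporter units including a zebrafish TRa–Gal4 chimera, dosed 24 h with 3 nM 6-alpha-fluorotestosterone present. Reporter mRNA quantified by RT-PCR and capillary electrophoresis; gain versus DMSO.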
# [8] = biological target: human Thyroid hormone Receptor beta (TRb), THRB (gene 7068) (UniProt P10828); experiment: ATG_hTRb_XSP1: Attagene TRANS-FACTORIAL Multi-Species (XSP1) HepG2 Assay for human Thyroid hormone Receptor beta (TRb) (AID 2283808)
# Procedure, shortened: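 HepG2 cells transiently transfected with reporter units driving GAL4-UAS reporters for chimeric NR-Gal4 proteins; 24 h chemical exposure with 3 nM 6-alpha-fluorotestosterone present. Reporter mRNA quantified by RT-PCR and capillary electrophoresis, gain of signal versus DMSO.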
# [9] = biological target: zebrafish Thyroid Hormone Receptor beta (TRb), thrb (gene 30607) (UniProt Q9PVE4); experiment: ATG_zfTRb_XSP1: Attagene TRANS-FACTORIAL Multi-Species (XSP1) HepG2 Assay for zebrafish Thyroid Hormone Receptor beta (TRb) (AID 2283809)
# Procedure, shortened: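 HepG2 cells transiently transfected with multiplexed GAL4-UAS reporter units expressing chimeric zebrafish TRb–Gal4. Dosed 24 h with 3 nM 6-alpha-fluorotestosterone present; reporter mRNA measured by RT-PCR, HpaI digestion and capillary electrophoresis; gain of signal versus DMSO.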
# [10] = ATG_XTT_Cytotoxicity_XSP1: Cytotoxicity Assessment in the Attagene TRANS-FACTORIAL Multi-Species (XSP1) HepG2 Assay (AID 2283810)
# Procedure, shortened: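 XTT viability readout taken at 24 hours post-dosing in HepG2 liver cells co-treated with 3 nM 6-alpha-fluorotestosterone. Signal loss relative to DMSO controls reflects cytotoxicity.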
# [11] = ATG_M_06_XSP2: Attagene TRANS-FACTORIAL Multi-Species (XSP2) HepG2 Assay for M06 Transcription Factor (Internal Marker) (AID 2283811);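 note: internal background marker reporter mRNA measured by RT-PCR and capillary electrophoresis; hits are increases in signal above the DMSO baseline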
# Procedure, shortened: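 HepG2 cells transiently transfected with GAL4-UAS multi-reporter constructs, dosed 24 h with 3 nM 6-alpha-fluorotestosterone plus 1.5 nM norgestrel present to stimulate androgen receptor. Reporter mRNA quantified by RT-PCR, 6-FAM labelling, HpaI digestion and capillary electrophoresis; gain-of-signal fitted versus DMSO baseline.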
# [12] = tested on: turtle Estrogen Receptor (ERa), gene 101933533; experiment: ATG_trERa_XSP2: Attagene TRANS-FACTORIAL Multi-Species (XSP2) HepG2 Assay for turtle Estrogen Receptor (ERa) (AID 2283812);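 note: human HepG2 liver cells transiently expressing turtle ERa-Gal4 chimeric receptor; actives raise reporter signal above DMSO so AC50 reflects agonist activity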
# Procedure, shortened: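 HepG2 cells transiently transfected with GAL4-UAS reporter units expressing turtle ERa-Gal4 chimera. Reporter mRNA measured after 24 h dosing by RT-PCR, fluorescent labelling and capillary electrophoresis; gain of signal fitted versus DMSO.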
# [13] = biological target: zebrafish Estrogen Receptor (ER1), esr1 (gene 259252) (UniProt P57717); experiment: ATG_zfER1_XSP2: Attagene TRANS-FACTORIAL Multi-Species (XSP2) HepG2 Assay for zebrafish Estrogen Receptor (ER1) (AID 2283816)
# Procedure, shortened: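 HepG2 cells transiently transfected with a GAL4-UAS reporter and a chimeric zebrafish ER1-Gal4 construct, dosed 24 h. Reporter mRNA quantified by RT-PCR, labelling, HpaI digestion and capillary electrophoresis, relative to DMSO.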
# [14] = biological target: chicken Estrogen Receptor (ERa), ESR1 (gene 396099) (UniProt P06212); experiment: ATG_chERa_XSP2: Attagene TRANS-FACTORIAL Multi-Species (XSP2) HepG2 Assay for chicken Estrogen Receptor (ERa) (AID 2283817);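 note: actives raise reporter signal above DMSO so AC50 reflects ER activation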
# Procedure, shortened: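 HepG2 cells transiently transfected with multiplexed GAL4-UAS reporter units expressing chimeric chicken ERa-Gal4; 24 h compound exposure. Reporter mRNA measured by RT-PCR with 6-FAM labelling, HpaI digestion and capillary electrophoresis; gain-of-signal fitted versus DMSO.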
# [15] = biological target: Estrogen receptor beta (Homo sapiens) (UniProt Q92731); experiment: ATG_hERb_XSP2: Attagene TRANS-FACTORIAL Multi-Species (XSP2) HepG2 Assay for human Estrogen Receptor (ERb) (AID 2283813);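 note: actives raise reporter mRNA above DMSO so AC50 reflects agonist induction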
# Procedure, shortened: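 HepG2 cells transiently transfected with GAL4-UAS reporter units and chimeric human ERb-Gal4, 24 h exposure. Reporter mRNA quantified by RT-PCR with FAM labelling, HpaI digestion and capillary electrophoresis; gain of signal versus DMSO.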
# [16] = tested on: zebrafish Peroxisome Proliferator-activated Receptor gamma (PPARg), gene 557037; experiment: ATG_zfPPARg_XSP1: Attagene TRANS-FACTORIAL Multi-Species (XSP1) HepG2 Assay for zebrafish Peroxisome Proliferator-activated Receptor gamma (PPARg) (AID 2283801)
# Procedure, shortened: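 HepG2 cells transiently transfected with GAL4-UAS reporter units including a zebrafish PPARg–GAL4 chimera, dosed 24 h with 3 nM 6-alpha-fluorotestosterone present. Reporter mRNA quantified by RT-PCR, FAM labelling, HpaI digestion and capillary electrophoresis; induction versus DMSO.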
# [17] = biological target: GAL4 Transcription Factor (Internal Marker), GAL4 (gene 855828) (UniProt P04386); experiment: ATG_GAL4_XSP2: Attagene TRANS-FACTORIAL Multi-Species (XSP2) HepG2 Assay for GAL4 Transcription Factor (Internal Marker) (AID 2283814);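 note: GAL4 reporter mRNA background control in MRTU transfected cells not a receptor target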
# Procedure, shortened: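 HepG2 cells transiently transfected with GAL4-UAS reporter units, stimulated with 3 nM 6-alpha-fluorotestosterone plus 1.5 nM norgestrel, dosed 24 h. Reporter mRNA by RT-PCR/capillary electrophoresis; gain-of-signal fit versus DMSO, background control.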
# mouse Peroxisome Proliferator-activated Receptor gamma (PPARg), Pparg (gene 19016), sequence (P37238 whole entry, looked up, the tested form may be a part): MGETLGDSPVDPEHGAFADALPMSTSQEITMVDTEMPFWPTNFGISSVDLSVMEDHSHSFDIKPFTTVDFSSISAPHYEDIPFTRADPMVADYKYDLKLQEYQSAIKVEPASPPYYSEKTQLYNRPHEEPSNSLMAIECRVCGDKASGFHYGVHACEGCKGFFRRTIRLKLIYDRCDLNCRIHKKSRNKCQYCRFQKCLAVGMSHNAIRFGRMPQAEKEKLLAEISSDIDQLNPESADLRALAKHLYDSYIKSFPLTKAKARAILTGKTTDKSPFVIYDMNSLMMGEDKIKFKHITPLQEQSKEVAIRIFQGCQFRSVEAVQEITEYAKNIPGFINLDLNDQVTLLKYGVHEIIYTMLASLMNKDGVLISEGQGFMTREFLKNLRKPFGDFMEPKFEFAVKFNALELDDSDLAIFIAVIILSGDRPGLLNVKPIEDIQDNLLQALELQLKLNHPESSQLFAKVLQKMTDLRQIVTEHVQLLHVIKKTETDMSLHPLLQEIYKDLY
# zebrafish Estrogen Receptor (ER1), esr1 (gene 259252), sequence (P57717 whole entry, looked up, the tested form may be a part): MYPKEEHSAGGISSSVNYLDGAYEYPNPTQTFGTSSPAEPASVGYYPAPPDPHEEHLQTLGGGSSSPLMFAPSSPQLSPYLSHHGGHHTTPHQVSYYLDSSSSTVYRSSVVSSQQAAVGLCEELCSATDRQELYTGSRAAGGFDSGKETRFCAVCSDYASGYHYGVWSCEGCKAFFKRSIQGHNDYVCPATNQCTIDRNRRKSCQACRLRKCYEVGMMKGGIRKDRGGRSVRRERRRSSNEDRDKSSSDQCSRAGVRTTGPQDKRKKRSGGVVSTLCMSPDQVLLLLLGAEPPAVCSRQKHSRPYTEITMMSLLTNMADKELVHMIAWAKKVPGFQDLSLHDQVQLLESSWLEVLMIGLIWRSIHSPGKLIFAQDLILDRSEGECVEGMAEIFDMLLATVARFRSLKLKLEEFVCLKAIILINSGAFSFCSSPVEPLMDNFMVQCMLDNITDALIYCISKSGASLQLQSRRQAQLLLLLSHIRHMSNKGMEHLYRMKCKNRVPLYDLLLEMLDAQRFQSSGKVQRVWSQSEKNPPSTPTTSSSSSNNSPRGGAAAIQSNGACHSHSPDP
# Estrogen receptor beta (Homo sapiens), sequence (Q92731 whole entry, looked up, the tested form may be a part): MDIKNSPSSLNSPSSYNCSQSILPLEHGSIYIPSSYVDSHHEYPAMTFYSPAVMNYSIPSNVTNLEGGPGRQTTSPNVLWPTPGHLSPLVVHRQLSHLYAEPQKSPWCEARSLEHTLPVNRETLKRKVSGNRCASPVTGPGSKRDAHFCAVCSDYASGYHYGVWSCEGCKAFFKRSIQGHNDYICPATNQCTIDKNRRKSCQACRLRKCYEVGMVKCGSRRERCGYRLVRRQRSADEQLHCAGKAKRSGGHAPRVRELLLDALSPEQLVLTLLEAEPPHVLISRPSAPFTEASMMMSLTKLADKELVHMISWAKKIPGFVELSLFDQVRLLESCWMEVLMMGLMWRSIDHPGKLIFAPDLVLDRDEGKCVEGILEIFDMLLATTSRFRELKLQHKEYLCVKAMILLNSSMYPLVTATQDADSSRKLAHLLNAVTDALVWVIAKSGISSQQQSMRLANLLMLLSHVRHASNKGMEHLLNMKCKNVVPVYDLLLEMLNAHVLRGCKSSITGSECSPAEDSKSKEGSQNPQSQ
# Nuclear receptor subfamily 1 group I member 2 (Mus musculus), sequence (O54915 whole entry, looked up, the tested form may be a part): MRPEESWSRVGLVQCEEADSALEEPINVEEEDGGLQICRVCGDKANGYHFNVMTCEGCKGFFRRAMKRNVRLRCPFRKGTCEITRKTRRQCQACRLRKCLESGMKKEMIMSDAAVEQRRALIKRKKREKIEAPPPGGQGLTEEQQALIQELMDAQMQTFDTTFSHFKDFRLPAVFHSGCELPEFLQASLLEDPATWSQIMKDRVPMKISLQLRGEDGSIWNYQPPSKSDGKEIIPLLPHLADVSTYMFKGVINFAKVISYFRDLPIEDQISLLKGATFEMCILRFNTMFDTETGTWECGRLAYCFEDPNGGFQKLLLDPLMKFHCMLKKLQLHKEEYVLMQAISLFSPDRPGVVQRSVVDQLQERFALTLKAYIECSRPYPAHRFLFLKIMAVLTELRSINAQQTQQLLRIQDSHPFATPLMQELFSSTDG
# chicken Estrogen Receptor (ERa), ESR1 (gene 396099), sequence (P06212 whole entry, looked up, the tested form may be a part): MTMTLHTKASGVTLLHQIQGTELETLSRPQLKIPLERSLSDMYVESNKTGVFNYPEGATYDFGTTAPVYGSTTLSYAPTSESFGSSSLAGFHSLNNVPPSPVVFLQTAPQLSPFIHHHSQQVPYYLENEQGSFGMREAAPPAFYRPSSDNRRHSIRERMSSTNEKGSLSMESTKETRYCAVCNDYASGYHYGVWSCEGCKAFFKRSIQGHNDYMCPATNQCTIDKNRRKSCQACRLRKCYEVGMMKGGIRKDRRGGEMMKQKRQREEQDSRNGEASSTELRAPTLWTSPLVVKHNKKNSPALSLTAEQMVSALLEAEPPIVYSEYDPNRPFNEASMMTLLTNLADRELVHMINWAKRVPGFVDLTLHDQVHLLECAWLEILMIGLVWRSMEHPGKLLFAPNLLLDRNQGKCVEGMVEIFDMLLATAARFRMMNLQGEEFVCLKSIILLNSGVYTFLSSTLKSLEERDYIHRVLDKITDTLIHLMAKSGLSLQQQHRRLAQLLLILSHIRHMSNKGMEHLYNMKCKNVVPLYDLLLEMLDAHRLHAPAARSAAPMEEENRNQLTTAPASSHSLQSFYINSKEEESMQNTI
# Peroxisome proliferator-activated receptor gamma (Homo sapiens), sequence (P37231 whole entry, looked up, the tested form may be a part): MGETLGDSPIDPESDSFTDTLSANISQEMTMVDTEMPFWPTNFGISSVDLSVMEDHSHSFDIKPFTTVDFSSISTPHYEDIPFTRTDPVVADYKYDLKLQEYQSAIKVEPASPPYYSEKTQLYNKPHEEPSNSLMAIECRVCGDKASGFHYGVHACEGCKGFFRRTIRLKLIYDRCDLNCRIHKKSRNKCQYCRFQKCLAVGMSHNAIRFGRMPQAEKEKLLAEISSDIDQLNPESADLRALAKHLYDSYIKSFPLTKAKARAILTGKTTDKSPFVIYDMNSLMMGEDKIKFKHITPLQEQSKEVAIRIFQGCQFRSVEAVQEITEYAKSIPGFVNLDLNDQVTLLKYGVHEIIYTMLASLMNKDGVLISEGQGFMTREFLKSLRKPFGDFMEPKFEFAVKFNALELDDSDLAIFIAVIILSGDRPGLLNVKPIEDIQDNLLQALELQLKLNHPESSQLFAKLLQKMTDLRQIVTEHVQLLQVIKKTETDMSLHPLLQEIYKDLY
# zebrafish Thyroid Hormone Receptor beta (TRb), thrb (gene 30607), sequence (Q9PVE4 whole entry, looked up, the tested form may be a part): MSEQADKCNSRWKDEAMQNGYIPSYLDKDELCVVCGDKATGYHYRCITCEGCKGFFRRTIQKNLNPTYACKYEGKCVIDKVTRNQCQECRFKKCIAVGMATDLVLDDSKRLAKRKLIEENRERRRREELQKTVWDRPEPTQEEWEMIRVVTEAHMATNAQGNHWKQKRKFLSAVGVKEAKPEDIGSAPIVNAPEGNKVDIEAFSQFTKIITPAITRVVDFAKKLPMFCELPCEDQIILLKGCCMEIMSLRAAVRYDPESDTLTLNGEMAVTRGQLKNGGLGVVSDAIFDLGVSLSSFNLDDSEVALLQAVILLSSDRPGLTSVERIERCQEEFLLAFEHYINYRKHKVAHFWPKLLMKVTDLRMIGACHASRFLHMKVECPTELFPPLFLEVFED
# zebrafish Thyroid Hormone Receptor alpha (TRa), thraa (gene 30670), sequence (Q98867 whole entry, looked up, the tested form may be a part): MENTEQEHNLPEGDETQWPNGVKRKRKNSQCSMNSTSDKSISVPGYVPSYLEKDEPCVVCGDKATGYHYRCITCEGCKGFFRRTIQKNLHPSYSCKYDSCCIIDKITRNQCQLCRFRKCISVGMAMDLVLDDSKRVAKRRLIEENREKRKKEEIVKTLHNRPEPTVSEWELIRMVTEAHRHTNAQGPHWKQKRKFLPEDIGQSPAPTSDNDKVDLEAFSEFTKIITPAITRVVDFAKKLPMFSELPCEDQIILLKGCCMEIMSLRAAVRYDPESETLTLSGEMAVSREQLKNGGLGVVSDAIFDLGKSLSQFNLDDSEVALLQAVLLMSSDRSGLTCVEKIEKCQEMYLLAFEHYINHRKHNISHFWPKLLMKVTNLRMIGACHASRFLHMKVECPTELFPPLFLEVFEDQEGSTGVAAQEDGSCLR
# human Thyroid hormone Receptor beta (TRb), THRB (gene 7068), sequence (P10828 whole entry, looked up, the tested form may be a part): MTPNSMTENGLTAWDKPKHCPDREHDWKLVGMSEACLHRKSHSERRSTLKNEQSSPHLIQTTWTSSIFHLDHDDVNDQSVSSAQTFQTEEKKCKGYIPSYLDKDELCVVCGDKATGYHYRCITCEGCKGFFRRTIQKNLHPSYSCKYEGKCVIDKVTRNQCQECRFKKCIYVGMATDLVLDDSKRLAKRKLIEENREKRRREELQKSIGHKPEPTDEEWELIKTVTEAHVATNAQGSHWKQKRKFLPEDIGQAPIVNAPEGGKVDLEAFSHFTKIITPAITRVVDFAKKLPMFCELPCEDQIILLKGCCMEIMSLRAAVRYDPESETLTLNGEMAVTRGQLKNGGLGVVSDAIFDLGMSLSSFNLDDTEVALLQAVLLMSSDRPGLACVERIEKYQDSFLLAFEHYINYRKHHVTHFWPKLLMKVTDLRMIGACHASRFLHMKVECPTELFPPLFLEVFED
# human Thyroid hormone Receptor alpha (TRa), THRA (gene 7067), sequence (P10827 whole entry, looked up, the tested form may be a part): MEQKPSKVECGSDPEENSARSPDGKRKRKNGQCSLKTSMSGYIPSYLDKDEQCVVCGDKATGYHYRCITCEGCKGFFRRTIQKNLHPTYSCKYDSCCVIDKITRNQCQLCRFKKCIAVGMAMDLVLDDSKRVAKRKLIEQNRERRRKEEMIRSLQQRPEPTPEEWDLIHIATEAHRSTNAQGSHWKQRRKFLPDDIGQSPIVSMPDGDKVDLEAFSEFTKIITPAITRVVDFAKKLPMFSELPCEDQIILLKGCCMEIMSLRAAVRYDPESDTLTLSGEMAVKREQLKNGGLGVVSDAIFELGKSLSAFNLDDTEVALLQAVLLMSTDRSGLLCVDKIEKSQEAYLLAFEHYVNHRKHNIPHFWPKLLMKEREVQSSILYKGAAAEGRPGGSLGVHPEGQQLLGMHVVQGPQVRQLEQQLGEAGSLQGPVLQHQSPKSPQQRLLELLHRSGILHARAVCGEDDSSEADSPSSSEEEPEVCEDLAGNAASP
smiles,measurement,setting,value
O=S1OCC2C(CO1)C1(Cl)C(Cl)=C(Cl)C2(Cl)C1(Cl)Cl (centres undefined),outcome,[1],inactive
same,outcome,[2],inactive
same,outcome,[3],inactive
same,AC50,[4],0.512 µM (active)
same,outcome,[5],inactive
same,outcome,[6],inactive
same,outcome,[7],inactive
same,outcome,[8],inactive
same,outcome,[9],inactive
same,outcome,[10],inactive
same,outcome,[11],inactive
same,AC50,[12],2.06 µM (active)
same,outcome,[13],inactive
same,outcome,[14],inactive
CC(C)(C)C(O)/C(=C\c1ccc(Cl)cc1Cl)n1cncn1 (centres undefined),outcome,[11],inactive
same,outcome,[12],inactive
same,AC50,[15],8.38 µM (active)
same,outcome,[15],inactive
same,outcome,[13],inactive
same,AC50,[14],16 µM (active)
same,outcome,[14],inactive
O=C(O)C(F)(F)C(F)(F)C(F)(F)C(F)(F)C(F)(F)C(F)(F)C(F)(F)F,outcome,[11],inactive
same,AC50,[12],35.5 µM (active)
same,AC50,[15],38.4 µM (active)
same,AC50,[14],37.9 µM (active)
CCOCN(C(=O)CCl)c1c(C)cccc1CC,outcome,[1],inactive
same,AC50,[2],0.727 µM (active)
same,AC50,[3],1.89 µM (active)
same,AC50,[4],4 µM (active)
same,outcome,[10],inactive
CCCN(CCC)c1c([N+](=O)[O-])cc(C(F)(F)F)cc1[N+](=O)[O-],AC50,[2],27.1 µM (active)
same,outcome,[16],inactive
same,AC50,[3],35.1 µM (active)
same,AC50,[4],2.85 µM (active)
same,outcome,[6],inactive
same,outcome,[7],inactive
same,outcome,[8],inactive
same,outcome,[9],inactive
same,outcome,[10],inactive
same,outcome,[11],inactive
same,outcome,[12],inactive
same,outcome,[17],inactive
same,outcome,[13],inactive
same,outcome,[14],inactive
